Test results taken from PubChem BioAssay.

What follows are compounds tested against Alpha-bungarotoxin (Bungarus multicinctus) (UniProt P60615) (assay: compounds binding labelled alpha-BTX control protein – biochemical, small-molecule microarray, Alexa647 label, 635/667 nm fluorescence, artefact control for SMM control protein annotation, profiling panel (AID 1117)). Conditions: alpha-BTX-A647 binding fluorescence, higher = more signal.
Sequence of Alpha-bungarotoxin (Bungarus multicinctus) (P60615 whole entry, looked up): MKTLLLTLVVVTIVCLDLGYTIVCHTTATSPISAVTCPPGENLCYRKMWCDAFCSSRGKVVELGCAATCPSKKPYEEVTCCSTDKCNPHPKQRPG

SMILES | composite z-score
O=C1C2C=CC(C(O)Cc3ccccc3)N(Nc3ccc([N+](=O)[O-])cc3)C2C(=O)N1c1ccccc1 (stereo unspecified) | 0.307
CC(C)C[C@@H]1NC(=O)[C@H](CC(C)C)NC(=O)[C@@]23C(=O)N[C@@H](Cc4ccccc4)C2[C@H](C)[C@@]2(C)O[C@H]2C3/C=C/CC/C=C/CNC1=O (stereo partly specified) | 0.683
COC(=O)[C@@]1(Cc2ccccc2CN=[N+]=[N-])N=C(c2ccc(OCCCO)cc2)O[C@H]1c1ccccc1N=[N+]=[N-] | 0.45
CCOC(=O)C[C@H]1[C@H](OC(=O)Cc2ccc3c(c2)OCO3)[C@@H](NC(=O)c2ccc3ccccc3c2)c2cc(OCCCO)ccc2N1C(=O)Cc1ccc(OC)cc1 | 0.454
C[N+](C)(C)CCCCNC(=O)[C@H]1C[C@H]2C(=O)NCC(=O)N2[C@H]1c1cccc(OCCO)c1 | 0.804
C=C(/C(=C/C[C@@H](OC(=O)c1ccncc1)c1ccc(CO)o1)c1cnc2ccccc2c1)C(C)C | 0.474
CCCNC(=O)[C@@]1(Sc2ccc(C)cc2)CC(=O)N(Cc2ccccc2Cl)[C@@H]1c1ccc(CO)cc1 | 2.05
COC(=O)Cn1c(C(=O)N2CCCC2)cc2c1C[C@H]1CN(C(=O)c3ccccc3)[C@@](Cc3ccccc3)(C(=O)OC)[C@@H]21 | 0.236
NC(=O)NCC#Cc1ccc2c(c1)[C@]1(C(=O)N2)[C@H](C(=O)N2CCCCCCC2)[C@H]2C(=O)O[C@H](c3ccccc3)[C@H](c3ccccc3)N2[C@@H]1c1ccccc1OCCO | 2.63
Cc1ccc(S[C@]2(C(=O)NCCCN(C)C)CC(=O)N(C3CCCCC3)[C@@H]2c2ccc(CO)cc2I)cc1 | -0.693
CCN1C(C)=C(C(=O)OC)[C@@H](c2ccccc2)N2C(=O)[C@@]3(C(=O)OC)O[C@@]12[C@@H]1C(=O)N(C)C(=O)[C@@H]13 | 1.19
CO[C@H]1COC(=O)[C@H](C)NC(=O)CC=C[C@@H](C)[C@H](NS(=O)(=O)c2ccc(C)cc2)COC(=O)CC=C[C@@H]1C | -0.555
Cc1ccc(S(=O)(=O)N[C@H]2COC(=O)CC=C[C@H](C)COC(=O)N[C@@H](C)C(=O)CC=C[C@@H]2C)cc1 | 0.0411
CN1C2C=C(c3ccc(CO)cc3)C(C3C(=O)N(C(N)=O)C(=O)C32)C1c1cccs1 (stereo unspecified) | -1.09
CCCC=C(CCC)[C@@H](NS(=O)(=O)c1ccc(C(F)(F)F)cc1)c1ccc(-c2ccccc2)cc1 | 0.709
CO[C@H]1COC(=O)[C@@H](C)NC(=O)CC=C[C@@H](C)[C@H](OC)COC(=O)CC=C[C@@H]1C | -1.47
C=CCC(OC(C)=O)[C@@H]1[C@@H](N(Cc2cc3ccccc3o2)C(=O)Cc2ccc(F)cc2)c2cc(OCCCO)ccc2N1C(=O)c1ccc(-c2ccccc2)cc1 (stereo partly specified) | 0.208
Cc1ccc(N2C(=O)c3ccccc3[C@@H](C(=O)NCc3ccccc3)[C@@H]2c2ccc(CO)cc2)nc1 | -0.326

SMILES | composite z-score
CCCC[C@@H]1C[C@H]1[C@@H](NC(=O)c1ccccc1)c1ccccc1C(F)(F)F | 1.61
CN1C(=O)C2C=CC(C(O)c3ccc(N(C)C)cc3)N(Nc3ccc([N+](=O)[O-])cc3[N+](=O)[O-])C2C1=O (stereo unspecified) | 0.988
O=C1C2C=CC(C(O)C#Cc3ccccc3)N(Nc3ccccc3)C2C(=O)N1c1ccccc1 (stereo unspecified) | 0.472
Cc1ccc(S[C@]2(C(=O)NCCN3CCOCC3)CC(=O)N(C3Cc4ccccc4C3)[C@@H]2c2ccc(CO)cc2I)cc1 | 1.74
O=C1O[C@@H](c2ccccc2)[C@@H](c2ccccc2)N2[C@@H](c3ccc(O)cc3)[C@]3(C(=O)Nc4ccccc43)[C@@H](C(=O)N3CCN(c4ncccn4)CC3)[C@H]12 | 1.16
C=CC[C@]1(C(=O)NCC(O)CO)N=C(c2ccc(OCCCO)cc2)O[C@H]1c1ccccc1 (stereo partly specified) | 1.29
CC[C@@H]1C=C(C(=O)O)[C@H](c2ccccc2)N1S(=O)(=O)c1ccc([N+](=O)[O-])cc1 | 0.427
CN1CCC(CCCO)=CC1C1CC1 (stereo unspecified) | -0.234
C=CC[C@]1(C(=O)N2CCCCC2)N=C(c2ccc(OCCCO)cc2)O[C@H]1c1ccccc1N=[N+]=[N-] | 2.28
COc1cccc([C@@H]2[C@@H](C)CC[C@H]3C(=O)N4[C@H](c5cccc(OC)c5)[C@@H](C)CC[C@H]4C(=O)N23)c1 | 0.452
COCCOC(=O)N1C(=O)[C@@]2(c3cc(C#CC4=CCCCC4)ccc31)[C@H](c1ccc(O)cc1)N1[C@H](c3ccccc3)[C@H](c3ccccc3)OC(=O)[C@H]1[C@@H]2C(=O)N1CCCCCCC1 | 1.69
C=CCC(OC(C)=O)[C@@H]1[C@@H](N(Cc2cccc3ccccc23)C(=O)c2ccc(C)cc2)c2cc(OCCCO)ccc2N1C(=O)c1ccc(-c2ccccc2)cc1 (stereo partly specified) | -0.218
C=CCN1C(=O)[C@]2(O[C@H](CCn3cc(CCO)nn3)[C@@H]([Si](C)(C)c3ccc(OC)cc3)[C@@H]2C)c2cc(NC(=O)c3ccc(OC)cc3)ccc21 | 1.19
CC(=O)NCCCC[C@@H]1NC(=O)[C@@H]2C[C@H](C(=O)NCCCCCCN(C)C)[C@H](c3ccc(O)cc3)N2C1=O | 1.65
CO[C@@H]1COC(=O)[C@H](COCc2ccccc2)NC(=O)CC=C[C@@H](C)[C@H](OC)COC(=O)[C@H](COCc2ccccc2)NC(=O)CC=C[C@H]1C | -0.774
COCCOC(=O)N1C(=O)[C@@]2(c3ccccc31)[C@H](C(=O)N1CCc3cc(OC)c(OC)cc3C1)[C@H]1C(=O)O[C@H](c3ccccc3)[C@H](c3ccccc3)N1[C@@H]2c1ccccc1OCCO | 2.42
C=C(CCCC)/C(=C/C[C@@H](OC(=O)c1ccncc1)c1cccc(OCCO)c1)c1cc(C(=O)OC)ccc1OC | 1.21
C#CCCCON=C1C[C@@H](O)[C@@H](O)[C@@H]2[C@@H]3C(=O)N(Cc4ccc5c(c4)OCO5)C(=O)[C@@H]3CC[C@@H]12 | 1.4
